# Shown are actives, neighbours in structure and some others; about 6% of the full set was active somewhere.
# TSHR agonist: activates the human thyroid stimulating hormone receptor | P16473 | HEK293-CNG-TSHR cells (CNG channel as cAMP sensor), membrane potential dye, cAMP | Potency, µM (titrated, usually from 57.1 µM), most hits filed as activators | actives 0.48% (n = 73,000); active = well fitted activation curve with a large enough effect in the main read-out, with a control signal flat, not every such curve was filed as active; inconclusive = small, poorly fitted or top-dose-only effect, or a change in a side signal; inactive = no such curve, though single readings can be large or run the other way; reference of the percent scale not stated here;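 also: the control signal comes from parental cells without the receptor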
# Target sequence (P16473 whole entry, looked up): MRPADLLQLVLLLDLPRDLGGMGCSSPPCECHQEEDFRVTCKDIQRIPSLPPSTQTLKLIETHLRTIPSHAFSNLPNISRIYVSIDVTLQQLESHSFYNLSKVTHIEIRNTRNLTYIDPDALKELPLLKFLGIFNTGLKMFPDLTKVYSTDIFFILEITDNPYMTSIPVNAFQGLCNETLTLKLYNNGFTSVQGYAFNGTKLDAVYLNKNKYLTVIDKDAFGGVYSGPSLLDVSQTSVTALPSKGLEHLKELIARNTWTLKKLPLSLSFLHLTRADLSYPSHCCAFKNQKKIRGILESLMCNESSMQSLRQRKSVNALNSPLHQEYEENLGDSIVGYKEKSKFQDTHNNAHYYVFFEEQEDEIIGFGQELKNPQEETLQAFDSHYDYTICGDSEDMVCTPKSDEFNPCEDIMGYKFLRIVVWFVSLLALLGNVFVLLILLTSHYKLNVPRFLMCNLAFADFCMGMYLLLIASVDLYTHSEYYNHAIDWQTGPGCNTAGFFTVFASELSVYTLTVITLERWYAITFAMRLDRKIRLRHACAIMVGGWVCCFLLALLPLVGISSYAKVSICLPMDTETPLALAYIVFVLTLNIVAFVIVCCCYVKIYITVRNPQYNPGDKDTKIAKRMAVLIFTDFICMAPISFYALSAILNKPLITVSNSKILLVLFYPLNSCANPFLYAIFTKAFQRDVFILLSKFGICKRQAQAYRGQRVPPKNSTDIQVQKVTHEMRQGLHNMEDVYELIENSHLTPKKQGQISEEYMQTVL
#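 HEK 293 cells stably expressing TSHR and a modified CNG channel, with CNG-only parental cells as counterscreen, were preloaded 60 min at room temperature with membrane potential dye containing 100 uM RO 20-1724. Compound exposure was 30 min, and depolarization was read as fluorescence at 590 nm.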
# ERK AVP block: inhibitors of vasopressin-stimulated ERK signaling pathway; AID 995; Potency, µM (titrated, usually from 57.5 µM), actives largely listed as inhibitors; HEK293-V1b, vasopressin-stimulated pERK AlphaScreen; actives 0.99% (n = 72,000); also: nearly all actives have a fitted effect of over 55% in size
#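 qHTS, compounds titrated on V1b-expressing HEK293 cells. Preincubation 30 min at 37C, vasopressin 25 nM for 5 min, lysis 10 min, bead incubation 5 hr at room temperature.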
# HEK293 cAMP ctrl: counter-screen for TSHR agonists: cAMP increase in parental HEK293; parental HEK293 CNG cAMP sensor, membrane potential fluorescence; Potency, µM (series often up to 57.1 µM), usual class: activators; actives 2.5% (n = 73,000); also: nearly all actives have a fitted effect of over 55% in size
#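 Parental HEK 293 cells stably expressing a modified CNG channel (no TSHR) report cAMP rise as membrane depolarization. Membrane potential dye with 100 uM RO 20-1724 was loaded for 60 min at room temperature, then compound added for 30 min; fluorescence read at 590 nm.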
# CRE Fsk mod: modulators of forskolin-stimulated CRE signaling in CHO cells; CHO CRE-bla reporter (cAMP response element driving beta-lactamase), forskolin EC10, beta-lactamase ratio; Potency, µM (top dose mostly 38.2 µM), actives largely listed as activators; actives 2.5% (n = 71,000); AID 662; active = well fitted activation curve with a large enough effect in the signal ratio, with a control signal flat, not every such curve was filed as active; inconclusive = small, poorly fitted or top-dose-only effect, or effect the other way, or a change in a side signal; the % refers to the signal ratio
#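 The 460nm/530nm emission ratio after CCF4 loading defined %Activity, from which AC50 values were obtained. CRE-bla CHO cells received compound dilution series together with an EC10 level of NKH 477 for 3 hours at 37 degrees Celsius.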
# A number is an active result; - = inactive; ? = inconclusive; . = no result given; ! = not confirmed by another sample; [ ] = remark or other dose. Unless noted, calls follow the shape of the dose curve; as a rule, active = well fitted curve in the direction sought with a large enough effect; inconclusive = small, poorly fitted or top-dose-only effect, or another doubt; inactive = no such curve, though single readings can be large; an effect the other way counts as inactive or inconclusive.
SMILES,TSHR agonist,ERK AVP block,HEK293 cAMP ctrl,CRE Fsk mod
Cn1c(=O)n2n(c1=O)[C@H]1[C@H](O)[C@H]3O[C@@H]3/C(=N/OC[C@@H](O)COCc3ccco3)[C@@H]1CC2,?,-[11.5 µM],?,.
COCCn1c(SC(C)C(=O)Nc2ccc3c(c2)OCCO3)nc2ccccc2c1=O (centres undefined),?,-,?,13µM
COC(=O)CC1[C@@]2(C)C[C@@]34OC5(C)OC6(CC[C@@]7(C)C(c8ccoc8)OC(=O)C(C(C)=O)C7[C@]6(O5)C(O)[C@@]3(O)C2O)[C@]14C (some centres undefined),.,-,.,.
c1cncc(Nc2nc(-c3cccnc3)cs2)c1,-,?,-,?
CCn1c(C)nc2cc(-c3nnc(-c4c(-c5ccccc5)noc4C)o3)ccc21,?,?,20µM,?
Cn1cccc1C(=O)N1CCC2(CCCN(C(c3ccccc3)c3ccccc3)C2)CC1,-,?,-,?
O=S(=O)(c1ccccc1)N1CN2CN(C1)CN(S(=O)(=O)c1ccccc1)C2,-[11.4 µM],-[11.5 µM],-[11.4 µM],-[7.6 µM]
COCCNc1nc(-c2ccoc2)nc2ccccc12,?,-,?,?
COc1ccc(CCNC(=O)CCSc2nc(-c3ccco3)cc(C(F)(F)F)n2)cc1,?,-,?,-
COc1ccccc1-c1nn2c(C3COc4ccccc4O3)nnc2s1 (centres undefined),?,-,25µM,?
CN(C)c1nc(N)nc(Cn2ccnc2)n1,.,-,-,6.31µM
COc1ccc(CCNc2oc(Cc3ccccc3)nc2C#N)cc1OC,?,?,?,10µM
O=c1c(-c2ccccc2)nc2cncnc2n1-c1ccccc1,-,?,-,?
CC(C)(Oc1ccc(-c2ccco2)cc1)C(=O)O,?,-,?,-
O=c1c(-c2ccccc2)nc2cnc(N3CCNCC3)nc2n1-c1ccccc1,-,-,-,?
CN(C)Cc1ccccc1-c1nc(N(C)Cc2ccco2)c2ccccc2n1,?,-,13µM,-
c1cncc(Nc2nc(-c3ccncc3)cs2)c1,-,20µM,-,?
FC(F)(F)c1cc(-c2ccco2)nc(-n2nnc3ccccc32)n1,?,-,25µM,-
CCCn1c(=O)n(C)c(=O)c2c(SCc3cc(C(C)=O)ccc3OCC)nc(C3CC3)nc21,-,-,-,2µM
CCSc1nc2ccccc2n1Cc1nc(N)nc(N(C)C)n1,-,?,-,?
CCOC(=O)c1cc2occc2n1CC(=O)NC1CCCCC1C (centres undefined),?,-,13µM,-
CCOC(=O)CCN1C(=O)[C@H]2[C@H]3[C@H](O)[C@H](O)C/C(=N/OC[C@@H](O)COCc4ccco4)[C@H]3CC[C@@H]2C1=O,-[11.4 µM],-[11.5 µM],-[11.4 µM],.
CCCNC(=O)OC[C@@H]1O[C@H](CCO/N=C2\c3cc(OC)ccc3O[C@H](c3cccc(OC)c3)[C@H]2O)C=C[C@@H]1Oc1ccc(OC)cc1,-[11.4 µM],-[11.5 µM],-[11.4 µM],.
N#Cc1nc(COc2cccc(Cl)c2)oc1N1CCCC1,?,-,13µM,-
O=C(Nc1cccc(Cn2cccn2)c1)c1cc2c(s1)CCCC2,.,20µM,-,?
SMILES,TSHR agonist,ERK AVP block,HEK293 cAMP ctrl,CRE Fsk mod
CC(=O)NCCNc1nc(-c2ccccc2C)nc2ccccc12,-,-,-,?
CCCC[C@@H]1C[C@H]1C(NC(=O)c1ccccc1)c1ccccc1 (some centres undefined),?,-,12.6µM,-
COc1ccc(-c2nc(C#N)c(NCCc3ccccc3)o2)cc1OC,-,16µM,-,?
COc1ncc2nc(C)c(=O)n(Cc3ccc(F)cc3)c2n1,?,-,?,?
COc1c2occc2cc2ccc(=O)oc12,?,?,-,16µM!
CCNc1ncc2nc(C)c(=O)n(CCOC)c2n1,?,-,?,10µM
COc1cc2c(cc1OC)-c1cc(NC3CCCCCCC3)nc(=O)n1CC2,?,?,?,0.4µM
Nc1c(C(=O)Nc2ccccc2)sc2nc(-c3ccco3)ccc12,-[11.4 µM],32µM,-,?
COCCNC(=O)c1cn(C)c(=O)c2cc(OC)c(OC)cc12,-[11.4 µM],-,-,?
COC(=O)[C@@]1(Cc2ccc(OC)cc2)[C@H]2c3cc(C(=O)N(C)C)n(Cc4ccc(OC)c(OC)c4)c3C[C@H]2CN1C(=O)c1ccccc1,?,-,16µM,?
CCOC(=O)CCN1CCN(C(=O)c2ccc(-n3c(=O)c(=O)[nH]c4ccccc43)cc2)CC1,-,.,-,.
CCOC(=O)c1ccc2ncc(C(=O)OCC)c(NCc3ccco3)c2c1,?,-,25µM,-
COC(=O)c1cc(-c2c[nH]c3ccccc23)n[nH]1,-,-,-,-
Cc1cc(N)n2ncc(-c3cccc(Br)c3)c2n1,-[11.4 µM],-,-[11.4 µM],-[7.6 µM]
CN(CCNC(=O)c1cc2c(=O)n(C)c3ccccc3c2n1C)Cc1ccccc1,?,-,?,?
COC(=O)CC1Oc2cc3oc4c5ccccc5oc(=O)c4c3cc2O1 (centres undefined),.,-,.,.
Cc1nc2cnc(Oc3cccc(Cl)c3)nc2n(Cc2ccc(F)cc2)c1=O,?,-,4µM,?
COc1ccc(CNc2ccnc(-c3ccccc3OC)n2)c(OC)c1,.,-,-,-
COc1ccc(CNc2ncncc2-c2ccccc2C(F)(F)F)c(OC)c1,?,-,?,-
c1ccc2c(c1)oc1c(Nc3ccc(CN4CCOCC4)cc3)ncnc12,.,20µM,-,?
COC(=O)c1ccccc1NC(=O)c1cc2sccc2n1C,-,-,-,-
O=c1oc2c3c4c(cc2c2c1CCC2)OCCN4CCC3,-,-,-,13µM
FC(F)(F)c1ccccc1-c1ccc2ncnc(NC3CC3)c2c1,?,-,32µM,?
Cc1ccc(CNc2oc(-c3ccco3)nc2C#N)cc1,-,-,-,10µM
Cc1ccc(OCc2nc(C#N)c(N3CCN(Cc4ccccc4)CC3)o2)cc1,?,-,2µM,-
SMILES,TSHR agonist,ERK AVP block,HEK293 cAMP ctrl,CRE Fsk mod
CCOc1ccccc1CNC(=O)c1cc2occc2n1C,-,20µM,-,-
Cn1c(=O)c(-c2ccccc2)nc2cncnc21,?,-,4µM,-
CCn1c2ccccc2c2nc3cc(S(=O)(=O)N4CCOCC4)ccc3nc21,-,-,-,2µM
CCOC(=O)C1=C(N)OC2=C(C(=O)CC(C)(C)C2)C1c1ccco1 (centres undefined),?,-,25µM,-
CC1CCCCN1CCCNC(=O)c1ccc(Cc2nc3ccccc3[nH]2)cc1 (centres undefined),-,.,-,.
COC(=O)C1=C(C)N(Cc2ccccc2)[C@]23O[C@](C(=O)OC)(C(=O)N2C1c1ccccc1)C1CCOC(=O)C13 (some centres undefined),-[11.4 µM],-[11.5 µM],-[11.4 µM],.
CCc1ccc(N2CC(C(=O)Nc3ccccc3F)CC2=O)cc1 (centres undefined),-,.,-,.
CC(=O)OCC(=O)[C@]1(O)C(OC(C)=O)CC2C3CCC4=CC(=O)C=C[C@@]4(C)[C@]3(F)C(O)C[C@]21C (some centres undefined),.,-,.,.
CNc1nc2sc3c(c2c(=O)n1C)CC(C)(C)SC3,-,-,-,13µM
O=C(c1cnccn1)N1CCC2(CC1)CCN(c1ncccn1)CC2,-,-,-,?

# From PubChem BioAssay
